Measured values reported in PubChem BioAssay.
Results filed as inconclusive are left out. Active and inactive are the calls of the source.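 How the source made its calls, unless noted: active means response below a set limit, under 55% cells CD8-positive and vesicle-bound, and CD8 cells' 90th-percentile brightness under 279; inactive means the rest.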

Key:
[1] = rapamycin-like changes in RPL19A-GFP expression – cell-based, S. cerevisiae, multiplex flow cytometry, primary screen (AID 1862; in the data active means percent of DMSO control GFP below about 86%;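 further: lower values mimic rapamycin by blocking the RPL19A rise seen in DMSO cells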); conditions: S. cerevisiae RPL19A-GFP strain, flow cytometry fluorescence, 3 h; at 10 µM; stronger effect = lower value
[2] = TOR pathway GLN3 branch reporter MEP2-GFP changes – S. cerevisiae, multiplex flow cytometry, primary screen (AID 1867;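 active means GFP response, as percent of the DMSO control, above the screen-wide mean plus 3 SD, about 139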;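 further: median GFP channel fluorescence of barcode-gated MEP2-GFP cells measured by flow cytometry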); conditions: S. cerevisiae MEP2-GFP strain, 3 h, at 10 µM, stronger effect = higher value, 100% means same as DMSO wells
[3] = TOR pathway RTG branch CIT2 reporter changes – S. cerevisiae, GFP fusion, multiplex flow cytometry, primary screen (AID 1870;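 active means percent response above a set limit, the screen-wide mean plus 3 SD, cut at about 130% in these data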;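 further: barcoded CIT2-GFP strain pooled with four other GFP strains with rapamycin as positive control; median GFP fluorescence per well over plate mean of DMSO wells so 100% = DMSO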); conditions: S. cerevisiae CIT2-GFP expression, 3 h, at 10 µM, stronger effect = higher value
[4] = TOR pathway LAP4-GFP level changes – S. cerevisiae, multiplex flow cytometry, primary screen (AID 1873;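 active means GFP signal, as percent of the solvent control, above the screen mean plus 3 SD, about 149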); conditions: S. cerevisiae LAP4-GFP expression, 3 h, at 10 µM, stronger effect = higher value
[5] = yeast AGP1-GFP level changes, GLN3 branch – cell-based, multiplex flow cytometry, S. cerevisiae, primary screen (AID 1887;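 active means GFP signal above the screen-wide mean plus 3 SD, that is over about 124.5% of the solvent control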;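 further: AGP1-GFP fusion strain of S. cerevisiae within a five-strain barcoded multiplex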); conditions: 3 h, at 10 µM, stronger effect = higher value
[6] = reduced mouse 2C T cell binding to pMHC/ICAM-1 vesicles – MLPCN validation set, flow cytometry, LFA-1/ICAM-1 modulator project, pilot screen (AID 2523); conditions: 2C mouse CD8+ T cells, at 7 µM, stronger effect = lower value; double positive events: measured here: CD8+/vesicle+ event percentage;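 on vesicle binding response: mean PE anti-B7-1 fluorescence of CD8+ cells relative to row control; 100% = QL9-loaded vesicles with DMSO vehicle in the same plate row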
[7] = target: Integrin beta-1 (Homo sapiens) + Integrin alpha-4 (Homo sapiens) (UniProt P13612+P05556); experiment: alpha4beta1 integrin LIBS antibody binding reduction – U937 cells, HUTS-21 mAb, flow cytometry, validation set, VLA-4 allosteric modulator project, pilot screen (AID 2674;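 active means inhibition above 50%, about 3 SD of the validation set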;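 further: antibody binding induced by the VLA-4 ligand LDV present at three times its Kd; 0% = LDV ligand with antibody and no compound and 100% = antibody without LDV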); conditions: HUTS-21 LIBS mAb binding, at 6.7 µM, stronger effect = higher value, binding induced by LDV ligand
[8] = calorie-restriction mimetic ROS inhibitors, yeast – validation compound set, pilot screen (AID 2706;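 active means superoxide response below 65% of plate, a cut near 3 SD across the whole screen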;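 further: yeast exposed to compound for one week at 30 degrees C before staining; 100% = mean of all compound wells on the same plate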); conditions: S. cerevisiae aging, superoxide DHE fluorescence; at 10 µM; stronger effect = lower value
[9] = target: Beta-adrenergic receptor kinase 1 (Homo sapiens) (UniProt P25098); experiment: GRK2 binders displacing RNA aptamer, biochemical, validation, human GRK2, bead flow cytometry (AID 488806;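 active means aptamer binding inhibition above 30%, about 3 SD of noise from non-fluorescent compounds; inactive means inhibition at or below 30%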); conditions: bead-bound GRK2, FAM-aptamer displacement, at 10 µM, stronger effect = higher value
[10] = target: Beta-2 adrenergic receptor (Homo sapiens) (UniProt P07550); experiment: agonist-induced loss of surface beta2AR – cell-based, FAP fluorogen, flow cytometry, validation set, pilot screen (AID 504459;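 active means percent response above 42, roughly 3 SD of non-fluorescent test compounds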;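 further: agonist-driven loss of surface beta2AR via internalization measured by FAP dye flow cytometry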); conditions: Am2.2-beta2AR cells, at 10 µM, stronger effect = higher value
[11] = target: AP-2 complex subunit beta (Homo sapiens) (UniProt P63010); experiment: beta-arrestin/AP2 interaction blockers – biochemical, validation set, GST-AP2 beads, flow cytometry, pilot screen (AID 504541;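 active means inhibition above 54%, about 3 SD of non-fluorescent compounds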;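 further: AP2 carries R879A mutation and is captured from E. coli lysate; bead-bound FITC arrestin peptide fluorescence measuring arrestin peptide binding to AP2; 0% = DMSO wells and 100% = excess unlabeled arrestin peptide control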); conditions: FITC arrestin peptide, at 10 µM, stronger effect = higher value, AP2 beta2 appendage fragment, R879A mutant
[12] = cytosolic pH regulators acting via V-ATPase – S. cerevisiae, pHLuorin, HTS validation (AID 504600; in the data active means response above about 15%;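 further: plate controls were DMSO for no effect and reference compound for full effect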); conditions: V-ATPase proton transport, at 10 µM, stronger effect = higher value
[13] = system: anti-desmoglein-3 scFv antibody binding to human DSG3; experiment: blockers of pathogenic pemphigus antibody–desmoglein-3 binding – biochemical, validation compound set, bead-based, flow cytometry, pilot screen (AID 588368;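 active means binding below the plate cutoff, the plate median minus 3 SD, with a reading above zero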;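 further: signal is the median channel fluorescence of bead-bound GFP antibody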); conditions: Protein G beads, DSG3-Fc, scFv-GFP binding, at 10 µM, stronger effect = lower value
[14] = Nile Red efflux blockade in pump-expressing yeast – validation compound set, multiplex, phenotypic, pilot screen (AID 588506;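 active means efflux inhibition above 0.42, the validation set average plus 4 SD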;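 further: Nile Red retained in cells so higher fluorescence means more efflux inhibition; 0 = negative control wells and 1 = enniatin B 25 µM full block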); conditions: S. cerevisiae pump-expressing triplex, Nile Red efflux flow cytometry; at 10 µM; stronger effect = higher value; the pumps come from Candida albicans
[15] = target: ATP-binding cassette sub-family B member 6 (Homo sapiens) (UniProt Q9NP58); experiment: blockers of ABCB6-driven porphyrin uptake – K562-ABCB6 cells, flow cytometry, validation set, pilot screen (AID 588550;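 active means inhibition above the screen-wide mean plus 3 SD, about 51%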;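 further: 0% = DMSO wells and 100% = benzethonium chloride 70 µM positive control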); conditions: K562-ABCB6 porphyrin accumulation, 1 h, at 10 µM, stronger effect = higher value
[16] = AML differentiation inducers, ER-HoxA9 marrow cells – cell-based, GFP/MAC1 double positive, flow cytometry, validation set, primary screen (AID 588685;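 active means differentiation response of at least 50%, scaled between solvent and reference control, from cells with both markers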;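 further: compound exposure lasts four days before antibody staining and flow analysis; 0% = DMSO wells and 100% = 5 µM fulvestrant positive control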); conditions: stronger effect = higher value, normalized: vehicle 0, fulvestrant 100

Chain of Integrin beta-1 (Homo sapiens) + Integrin alpha-4 (Homo sapiens) (P05556 whole entry, looked up): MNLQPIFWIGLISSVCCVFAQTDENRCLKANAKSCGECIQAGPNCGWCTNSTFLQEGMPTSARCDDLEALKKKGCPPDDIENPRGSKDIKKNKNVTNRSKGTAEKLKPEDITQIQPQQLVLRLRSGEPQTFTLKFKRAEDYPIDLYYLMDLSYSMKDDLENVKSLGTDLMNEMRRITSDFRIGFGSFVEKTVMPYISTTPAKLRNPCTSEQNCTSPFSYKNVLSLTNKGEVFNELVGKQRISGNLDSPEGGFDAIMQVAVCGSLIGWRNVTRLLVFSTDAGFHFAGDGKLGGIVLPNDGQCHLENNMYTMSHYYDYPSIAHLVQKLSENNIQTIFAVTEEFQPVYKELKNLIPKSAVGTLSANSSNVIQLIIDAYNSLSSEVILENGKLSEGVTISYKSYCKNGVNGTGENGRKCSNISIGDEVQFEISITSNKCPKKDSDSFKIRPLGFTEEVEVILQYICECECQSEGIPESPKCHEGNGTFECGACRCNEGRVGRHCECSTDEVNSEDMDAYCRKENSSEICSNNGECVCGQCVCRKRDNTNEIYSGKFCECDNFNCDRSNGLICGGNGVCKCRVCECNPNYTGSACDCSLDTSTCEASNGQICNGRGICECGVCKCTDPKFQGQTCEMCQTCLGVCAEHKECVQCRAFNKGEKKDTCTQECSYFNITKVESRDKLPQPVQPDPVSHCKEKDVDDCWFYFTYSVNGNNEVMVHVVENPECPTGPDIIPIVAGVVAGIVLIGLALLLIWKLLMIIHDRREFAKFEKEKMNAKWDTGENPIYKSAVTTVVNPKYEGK
Chain of Integrin beta-1 (Homo sapiens) + Integrin alpha-4 (Homo sapiens) (P13612 whole entry, looked up): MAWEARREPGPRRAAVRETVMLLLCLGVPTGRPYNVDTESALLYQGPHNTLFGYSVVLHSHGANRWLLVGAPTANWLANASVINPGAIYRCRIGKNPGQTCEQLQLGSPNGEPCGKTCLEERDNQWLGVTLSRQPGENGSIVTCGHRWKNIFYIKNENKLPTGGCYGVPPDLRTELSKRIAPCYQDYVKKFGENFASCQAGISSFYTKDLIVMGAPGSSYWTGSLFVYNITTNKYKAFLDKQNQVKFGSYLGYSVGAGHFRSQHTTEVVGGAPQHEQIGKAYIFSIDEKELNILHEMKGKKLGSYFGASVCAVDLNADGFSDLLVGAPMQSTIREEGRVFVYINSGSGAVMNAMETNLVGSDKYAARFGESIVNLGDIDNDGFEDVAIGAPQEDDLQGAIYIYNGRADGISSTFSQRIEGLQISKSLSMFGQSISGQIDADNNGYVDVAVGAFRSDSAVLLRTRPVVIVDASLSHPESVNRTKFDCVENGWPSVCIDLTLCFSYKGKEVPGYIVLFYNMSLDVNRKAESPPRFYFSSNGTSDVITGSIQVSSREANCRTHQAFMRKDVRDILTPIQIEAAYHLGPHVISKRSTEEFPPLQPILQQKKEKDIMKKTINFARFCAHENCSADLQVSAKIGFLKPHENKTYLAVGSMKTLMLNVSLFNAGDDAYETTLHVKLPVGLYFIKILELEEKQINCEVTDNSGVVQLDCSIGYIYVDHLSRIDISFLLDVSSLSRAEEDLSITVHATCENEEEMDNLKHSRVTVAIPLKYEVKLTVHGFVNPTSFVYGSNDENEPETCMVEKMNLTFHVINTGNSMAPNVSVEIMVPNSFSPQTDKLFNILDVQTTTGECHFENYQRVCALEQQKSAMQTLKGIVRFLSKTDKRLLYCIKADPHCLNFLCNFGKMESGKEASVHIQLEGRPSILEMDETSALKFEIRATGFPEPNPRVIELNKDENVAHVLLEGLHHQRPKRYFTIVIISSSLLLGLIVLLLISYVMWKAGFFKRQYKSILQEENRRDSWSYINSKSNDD
Chain of AP-2 complex subunit beta (Homo sapiens) (P63010 whole entry, looked up, the tested form may be a part, one chain of several): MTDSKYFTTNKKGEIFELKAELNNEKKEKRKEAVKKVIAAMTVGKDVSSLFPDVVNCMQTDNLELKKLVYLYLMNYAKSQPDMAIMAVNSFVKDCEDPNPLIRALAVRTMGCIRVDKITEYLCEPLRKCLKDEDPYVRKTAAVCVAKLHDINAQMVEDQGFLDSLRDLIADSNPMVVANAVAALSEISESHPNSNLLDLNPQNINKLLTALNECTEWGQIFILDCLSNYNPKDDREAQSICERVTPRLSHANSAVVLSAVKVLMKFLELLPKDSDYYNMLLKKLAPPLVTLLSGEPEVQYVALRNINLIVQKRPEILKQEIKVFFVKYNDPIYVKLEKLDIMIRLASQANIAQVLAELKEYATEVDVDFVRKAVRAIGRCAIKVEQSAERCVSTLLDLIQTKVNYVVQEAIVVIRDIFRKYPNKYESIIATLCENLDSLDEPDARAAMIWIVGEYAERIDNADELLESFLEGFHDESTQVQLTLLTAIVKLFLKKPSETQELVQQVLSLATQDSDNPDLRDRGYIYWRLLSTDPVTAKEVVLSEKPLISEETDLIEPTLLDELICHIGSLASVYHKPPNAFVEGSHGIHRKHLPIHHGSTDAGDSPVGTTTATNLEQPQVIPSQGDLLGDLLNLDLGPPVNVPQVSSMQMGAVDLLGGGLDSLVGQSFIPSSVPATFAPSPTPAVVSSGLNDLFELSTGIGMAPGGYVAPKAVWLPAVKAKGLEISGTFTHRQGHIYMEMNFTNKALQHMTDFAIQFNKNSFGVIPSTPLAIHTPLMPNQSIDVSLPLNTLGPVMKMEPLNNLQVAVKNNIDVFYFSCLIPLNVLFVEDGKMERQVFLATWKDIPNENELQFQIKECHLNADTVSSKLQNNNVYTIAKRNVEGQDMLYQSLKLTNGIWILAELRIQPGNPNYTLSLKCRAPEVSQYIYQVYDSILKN
Chain of ATP-binding cassette sub-family B member 6 (Homo sapiens) (Q9NP58 whole entry, looked up): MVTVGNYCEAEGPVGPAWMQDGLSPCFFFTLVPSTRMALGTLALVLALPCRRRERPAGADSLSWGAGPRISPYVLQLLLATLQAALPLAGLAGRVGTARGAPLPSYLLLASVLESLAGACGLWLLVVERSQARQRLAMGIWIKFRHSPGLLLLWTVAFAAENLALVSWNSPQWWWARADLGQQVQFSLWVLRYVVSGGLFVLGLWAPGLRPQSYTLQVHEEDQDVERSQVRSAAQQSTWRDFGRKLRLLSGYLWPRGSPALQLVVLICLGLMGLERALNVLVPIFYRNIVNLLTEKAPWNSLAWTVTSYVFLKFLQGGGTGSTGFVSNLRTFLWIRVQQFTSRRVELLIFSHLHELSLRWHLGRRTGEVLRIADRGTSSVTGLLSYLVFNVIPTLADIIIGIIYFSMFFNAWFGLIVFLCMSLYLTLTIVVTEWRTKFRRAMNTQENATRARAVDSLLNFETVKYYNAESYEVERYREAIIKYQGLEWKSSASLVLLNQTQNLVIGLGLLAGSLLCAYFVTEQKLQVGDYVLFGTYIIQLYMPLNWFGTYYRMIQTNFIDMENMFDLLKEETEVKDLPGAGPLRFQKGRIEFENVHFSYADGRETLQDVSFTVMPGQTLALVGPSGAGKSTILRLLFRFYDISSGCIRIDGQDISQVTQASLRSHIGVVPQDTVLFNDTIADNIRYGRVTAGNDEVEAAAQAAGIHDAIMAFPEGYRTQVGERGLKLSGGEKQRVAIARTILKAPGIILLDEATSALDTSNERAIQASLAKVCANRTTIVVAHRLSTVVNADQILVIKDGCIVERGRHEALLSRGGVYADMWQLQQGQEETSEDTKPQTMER
Chain of Beta-adrenergic receptor kinase 1 (Homo sapiens) (P25098 whole entry, looked up): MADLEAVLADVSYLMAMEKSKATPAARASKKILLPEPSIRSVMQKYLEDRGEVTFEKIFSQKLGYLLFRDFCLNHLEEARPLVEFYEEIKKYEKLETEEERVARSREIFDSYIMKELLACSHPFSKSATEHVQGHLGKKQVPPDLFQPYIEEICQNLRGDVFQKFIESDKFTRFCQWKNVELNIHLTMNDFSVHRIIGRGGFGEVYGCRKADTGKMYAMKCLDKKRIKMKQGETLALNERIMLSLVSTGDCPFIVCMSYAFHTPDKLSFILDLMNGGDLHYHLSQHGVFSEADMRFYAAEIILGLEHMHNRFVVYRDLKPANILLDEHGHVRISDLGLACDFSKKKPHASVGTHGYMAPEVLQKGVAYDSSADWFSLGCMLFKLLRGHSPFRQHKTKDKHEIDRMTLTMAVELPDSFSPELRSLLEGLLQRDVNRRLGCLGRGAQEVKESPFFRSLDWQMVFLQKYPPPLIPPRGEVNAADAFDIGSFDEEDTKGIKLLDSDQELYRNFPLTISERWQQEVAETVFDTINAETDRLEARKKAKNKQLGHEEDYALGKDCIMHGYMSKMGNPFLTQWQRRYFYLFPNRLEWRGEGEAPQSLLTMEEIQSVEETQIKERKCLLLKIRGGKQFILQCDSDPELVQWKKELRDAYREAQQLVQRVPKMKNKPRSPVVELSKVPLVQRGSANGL
Chain of Beta-2 adrenergic receptor (Homo sapiens) (P07550 whole entry, looked up): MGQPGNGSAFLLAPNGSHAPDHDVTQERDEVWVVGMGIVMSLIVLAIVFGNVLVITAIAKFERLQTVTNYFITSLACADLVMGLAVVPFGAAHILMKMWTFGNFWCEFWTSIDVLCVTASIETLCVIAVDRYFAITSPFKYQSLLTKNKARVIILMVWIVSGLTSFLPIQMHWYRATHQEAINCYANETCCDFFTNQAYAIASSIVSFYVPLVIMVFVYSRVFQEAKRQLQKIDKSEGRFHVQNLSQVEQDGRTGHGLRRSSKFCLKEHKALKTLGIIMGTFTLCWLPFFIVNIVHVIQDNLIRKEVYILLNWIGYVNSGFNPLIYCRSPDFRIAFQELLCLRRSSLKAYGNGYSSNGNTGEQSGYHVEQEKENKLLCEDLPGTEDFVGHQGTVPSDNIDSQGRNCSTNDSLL

Row | SMILES | percent of DMSO control GFP [1] | GFP response vs DMSO [2] | percent response of DMSO control [3] | GFP response vs DMSO [4] | GFP response, % of DMSO [5] | double positive events [6] [%] | vesicle binding response [6] | inhibition [7] | superoxide response (% of plate) [8] | aptamer binding inhibition [9] | response [10] | inhibition [11] | response [12] | binding (% of control) [13] | efflux inhibition (fraction of control) [14] | inhibition [15] | differentiation response [16]
1 | CCCNCC(O)COc1ccccc1C(=O)CCc1ccccc1 (stereo unspecified) | 101% (inactive) | 110% (inactive) | 89.6% (inactive) | 88.7% (inactive) | 92.9% (inactive) | 62.4 | 894% (inactive) | 21.3% (inactive) | 98.6% (inactive) | 3% (inactive) | -7.14% (inactive) | -4.07% (inactive) | 0.31% (inactive) | 100% (inactive) | 0.11 (inactive) | -1% (inactive) | -0.73% (inactive)
2 | O=C(c1ccc(Cl)cc1)C1CCCN(C(=O)/C=C/c2ccccn2)C1 (stereo unspecified) | 92.4% (inactive) | 102% (inactive) | 97.7% (inactive) | 137% (inactive) | 115% (inactive) | 57.5 | 280% (inactive) | -1.12% (inactive) | 91.6% (inactive) | -3% (inactive) | -44.8% (inactive) | -19.4% (inactive) | 2.11% (inactive) | 106% (inactive) | 0 (inactive) | -2% (inactive) | -1.05% (inactive)
3 | COC(=O)c1cc(Br)c(=O)n(CCc2ccc(O)cc2)c1 | 95.2% (inactive) | 109% (inactive) | 93.9% (inactive) | 123% (inactive) | 99.7% (inactive) | 57.8 | 234% (inactive) | 6.4% (inactive) | 103% (inactive) | 5% (inactive) | -13.9% (inactive) | 4.99% (inactive) | -0.03% (inactive) | 96.8% (inactive) | -0.17 (inactive) | 8% (inactive) | -10.4% (inactive)
4 | CC(C)C(CCN1C(=O)CCC1=O)C1CCOC(C)(C)C1 (stereo unspecified) | 103% (inactive) | 104% (inactive) | 100% (inactive) | 95.8% (inactive) | 101% (inactive) | 62.8 | 130% (inactive) | 3.98% (inactive) | 103% (inactive) | 11% (inactive) | -1.22% (inactive) | -12.4% (inactive) | -0.12% (inactive) | 98.8% (inactive) | 0.42 (inactive) | 10% (inactive) | 4.97% (inactive)
5 | COc1cc(-c2cccs2)cc(=O)c2c(C)oc(C)c12 | 97.6% (inactive) | 105% (inactive) | 84.4% (inactive) | 142% (inactive) | 93.2% (inactive) | 62.6 | 235% (inactive) | -160% (inactive) | 96.1% (inactive) | -1% (inactive) | 54% (active) | 54.7% (active) | -7.46% (inactive) | 105% (inactive) | 0.26 (inactive) | 2% (inactive) | 4% (inactive)
6 | CCN(CC)c1ccc([C@H]2[C@@H]3CCCC[C@]3(O)CCN2CC(=O)NCc2ccco2)cc1 | 97.4% (inactive) | 108% (inactive) | 91% (inactive) | 121% (inactive) | 98.5% (inactive) | 60.3 | 190% (inactive) | -25% (inactive) | 95.1% (inactive) | 4% (inactive) | 47.5% (active) | -7.96% (inactive) | 25.9% (active) | 99.5% (inactive) | 0.33 (inactive) | 8% (inactive) | -7.2% (inactive)
7 | COc1cccc2c1OCC1COc3c(c(=O)n(C)c(=O)n3C)C21 (stereo unspecified) | 101% (inactive) | 108% (inactive) | 99.6% (inactive) | 130% (inactive) | 102% (inactive) | 64.4 | 201% (inactive) | 14.6% (inactive) | 95% (inactive) | -1% (inactive) | -9.55% (inactive) | 59.9% (active) | -4.7% (inactive) | 101% (inactive) | 0.08 (inactive) | 2% (inactive) | 13.6% (inactive)
8 | CN(C)C(=O)CCCCCCCCC(=O)N(C)C | 90.6% (inactive) | 146% (active) | 107% (inactive) | 79.2% (inactive) | 93.3% (inactive) | 64.1 | 194% (inactive) | 7.43% (inactive) | 81.8% (inactive) | 5% (inactive) | 3.92% (inactive) | 12.9% (inactive) | -5.22% (inactive) | 101% (inactive) | 0.16 (inactive) | 6% (inactive) | 1.64% (inactive)
9 | CC(C)(Oc1ccc(CCNC(=O)c2ccc(Cl)cc2)cc1)C(=O)O | 106% (inactive) | 107% (inactive) | 96.6% (inactive) | 101% (inactive) | 103% (inactive) | 65.7 | 137% (inactive) | -8.75% (inactive) | 110% (inactive) | 3% (inactive) | -3.83% (inactive) | 23.2% (inactive) | -4.97% (inactive) | 93.5% (inactive) | 0.08 (inactive) | 19% (inactive) | 8.06% (inactive)
10 | C[C@H](CCC(=O)O)[C@H]1CC[C@H]2[C@@H]3C(=O)C[C@@H]4CC(=O)CC[C@]4(C)[C@H]3CC(=O)[C@]12C | 99.3% (inactive) | 105% (inactive) | 101% (inactive) | 120% (inactive) | 119% (inactive) | 57.7 | 220% (inactive) | 22.7% (inactive) | 95.4% (inactive) | 4% (inactive) | -23.4% (inactive) | 10.1% (inactive) | -2.4% (inactive) | 109% (inactive) | -0.09 (inactive) | 0% (inactive) | -11.9% (inactive)
11 | COc1ccc(Cc2noc(CN(C)CCN3CCc4ccccc4C3)n2)cc1OC | 103% (inactive) | 105% (inactive) | 109% (inactive) | 91.4% (inactive) | 103% (inactive) | 65.2 | 232% (inactive) | -8.75% (inactive) | 95% (inactive) | 6% (inactive) | -6.59% (inactive) | -8.41% (inactive) | 0.56% (inactive) | 104% (inactive) | -0.1 (inactive) | -12% (inactive) | 5.13% (inactive)
12 | CCOC(=O)N1c2ccccc2C=CC1OCC (stereo unspecified) | 103% (inactive) | 97.7% (inactive) | 102% (inactive) | 108% (inactive) | 109% (inactive) | 57 | 109% (inactive) | 2.93% (inactive) | 110% (inactive) | 3% (inactive) | 2.04% (inactive) | -6.59% (inactive) | -0.43% (inactive) | 103% (inactive) | -0.29 (inactive) | -3% (inactive) | -13.3% (inactive)
13 | CCc1cc2c(=O)c(-c3nc(C)cs3)coc2cc1OC(C)C(=O)NCCO (stereo unspecified) | 90.2% (inactive) | 129% (inactive) | 107% (inactive) | 86.4% (inactive) | 92.4% (inactive) | 62.3 | 143% (inactive) | 9.37% (inactive) | 95.6% (inactive) | 3% (inactive) | 8.19% (inactive) | -0.76% (inactive) | -0.12% (inactive) | 101% (inactive) | -0.2 (inactive) | 10% (inactive) | -4.09% (inactive)
14 | O=c1nc2sc3ccccc3n2c(=O)n1-c1ccc(Cl)cc1 | 105% (inactive) | 97.2% (inactive) | 108% (inactive) | 96.6% (inactive) | 99.7% (inactive) | 64.1 | 232% (inactive) | -12.9% (inactive) | 110% (inactive) | -3% (inactive) | -10.3% (inactive) | -5.72% (inactive) | 1.03% (inactive) | 96.4% (inactive) | -0.14 (inactive) | 11% (inactive) | 3.18% (inactive)
15 | CCOC(=O)c1c(C)oc2c1C(=O)c1ccccc1C2=O | 111% (inactive) | 102% (inactive) | 107% (inactive) | 104% (inactive) | 99.9% (inactive) | 59.4 | 316% (inactive) | -16.1% (inactive) | 126% (inactive) | 5% (inactive) | 3.7% (inactive) | 0.55% (inactive) | 0.26% (inactive) | 96.7% (inactive) | -0.22 (inactive) | -26% (inactive) | -0.36% (inactive)
16 | COc1ccc(/C=C2\CC/C(=C\c3ccc(OC)c(OC)c3)C2=O)cc1OC | 99.8% (inactive) | 103% (inactive) | 97.1% (inactive) | 97.2% (inactive) | 96.6% (inactive) | 59.8 | 254% (inactive) | -18.9% (inactive) | 99% (inactive) | 3% (inactive) | 17.4% (inactive) | 0.71% (inactive) | -0.5% (inactive) | 98.8% (inactive) | 0.1 (inactive) | 2% (inactive) | -5.68% (inactive)
17 | CCc1cc2c(=O)c(-c3ccc4c(c3)OCCO4)coc2c(CN2CCCCC2C)c1O (stereo unspecified) | 103% (inactive) | 98.6% (inactive) | 91.8% (inactive) | 103% (inactive) | 109% (inactive) | 63.4 | 177% (inactive) | 14.2% (inactive) | 65.8% (inactive) | 2% (inactive) | -18.8% (inactive) | 9.88% (inactive) | 3.99% (inactive) | 112% (inactive) | -0.04 (inactive) | -2% (inactive) | 15.7% (inactive)
18 | CCOc1ccc2[nH]c3c(=O)n(CCc4ccc(OC)cc4)cnc3c2c1 | 99.5% (inactive) | 112% (inactive) | 90.1% (inactive) | 120% (inactive) | 101% (inactive) | 61.3 | 211% (inactive) | 6.4% (inactive) | 99.7% (inactive) | 0% (inactive) | 0.24% (inactive) | -8.18% (inactive) | 65.9% (active) | 102% (inactive) | 0.12 (inactive) | 5% (inactive) | 29.6% (inactive)
